Results published in PubChem BioAssay (NCI).
Compounds without any hit were thinned out: in the full panel of roughly 79,000, 15% have a hit. Unmarked numbers belong to inactive results. Active and inactive are the calls of the source. No stated cut-off is given here; in the data, active means growth inhibition above about 70%; inactive means the rest.

Tests used:
[1] = NCI Yeast Anticancer Drug Screen. Data for the rad50 strain (AID 155);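 further: 0% = growth of vehicle-only cultures of the same strain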; conditions: S. cerevisiae rad50 strain growth inhibition, active compounds read high
How it was run: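 Inhibition values express reduced yeast growth in compound-treated cultures relative to vehicle-treated controls.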

[2] = NCI Yeast Anticancer Drug Screen. Data for the mec2-1 strain (AID 157); conditions: S. cerevisiae mec2-1 strain, active compounds read high
How it was run: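 Vehicle-treated cultures served as reference for growth inhibition of compound-exposed mec2-1 yeast.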

[3] = NCI Yeast Anticancer Drug Screen. Data for the sgs1 mgt1 strain (AID 161);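 further: 0% = growth of cultures given vehicle only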; conditions: S. cerevisiae sgs1 mgt1 strain, active compounds read high
How it was run: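 Genetically altered yeast, compound exposure, growth inhibition relative to vehicle.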

[4] = NCI Yeast Anticancer Drug Screen. Data for the cln2 rad14 strain (AID 165);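 further: 0% = growth equal to vehicle treated cultures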; conditions: S. cerevisiae cln2 rad14 strain, active compounds read high
How it was run: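 Each compound was tested on cln2 rad14 yeast. Inhibition of growth was calculated against vehicle-exposed controls.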

[5] = NCI Yeast Anticancer Drug Screen. Data for the bub3 strain (AID 167); conditions: S. cerevisiae bub3 mutant strain, active compounds read high
How it was run: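 Steps: expose the mutant yeast strain to compound; grow alongside vehicle-treated cultures; measure growth; express inhibition against the vehicle cultures.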

[6] = NCI Yeast Anticancer Drug Screen. Data for the mlh1 rad18 strain (AID 175); conditions: S. cerevisiae mlh1 rad18 strain growth inhibition, active compounds read high
How it was run: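 Vehicle-treated cultures served as the reference for growth inhibition in a yeast strain carrying DNA damage repair alterations exposed to each compound.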

[7] = at 5.0 µM (retest, dose inferred, filed as 0.5)
[8] = at 50.0 µM (retest, dose inferred, filed as 5.0)

Row | SMILES | growth inhibition [1, 7] | growth inhibition [1, 8] | growth inhibition ([1]; at 50.0 µM) | growth inhibition [2, 7] | growth inhibition [2, 8] | growth inhibition ([2]; at 50.0 µM) | growth inhibition [3, 7] | growth inhibition [3, 8] | growth inhibition ([3]; at 50.0 µM) | growth inhibition [4, 7] | growth inhibition [4, 8] | growth inhibition ([4]; at 50.0 µM) | growth inhibition [5, 7] | growth inhibition [5, 8] | growth inhibition ([5]; at 50.0 µM) | growth inhibition [6, 7] | growth inhibition [6, 8] | growth inhibition ([6]; at 50.0 µM)
1 | Clc1ccc(-c2csc(NCC3CCCO3)n2)cc1 (configuration not stated) | 46% | 60% | 66.4% | 27% | 57% | 39% | 34% | 83% (active) | 77.2% (active) | 27% | 53% | 63.2% | 39% | 82% (active) | 73.9% (active) | 44% | 70% (active) | 62.4%
2 | O=C(Nc1ccc(Cl)cc1)OCC1C2C=CC(C2)C1CO (configuration not stated) | 6% | 95% (active) | 86.8% (active) | -1% | 97% (active) | 75.7% (active) | 2% | 97% (active) | 98.4% (active) | 2% | 89% (active) | 66.5% | -3% | 92% (active) | 92.9% (active) | 5% | 97% (active) | 77.8% (active)
3 | CCn1c2nc(=O)n(C)c(=O)c-2[n+]([O-])c2cc(C)ccc21 | 16% | 70% (active) | 70.5% (active) | 8% | 33% | 26.4% | 4% | 27% | 44.5% | -2% | 7% | 25.1% | -1% | 13% | 14.9% | 0% | 49% | 10.8%
4 | Oc1c(Br)cc(Br)c2cccnc12 | 93% (active) | 97% (active) | 98.7% (active) | 35% | 97% (active) | 98.9% (active) | 88% (active) | 97% (active) | 98.5% (active) | 82% (active) | 97% (active) | 97.3% (active) | 28% | 88% (active) | 98.3% (active) | 96% (active) | 96% (active) | 98.4% (active)
5 | CCOC(=O)c1c(O)c(C)c(=O)n2c1[nH]c1cc(C)c(C)cc12 | -1% | 12% | -6.75% | 10% | 33% | -6.85% | 12% | 29% | -6.5% | -4% | 2% | -21.3% | -6% | 14% | -43.9% | -4% | 38% | -10.6%
6 | C/C=C/c1cc2c(cc1O)CC[C@@H]1[C@@H]2CC[C@]2(C)[C@@H](O)CC[C@@H]12 | 25% | 97% (active) | 89% (active) | 12% | 98% (active) | 92% (active) | 11% | 97% (active) | 90.7% (active) | 6% | 97% (active) | 92.7% (active) | 22% | 99% (active) | 91.3% (active) | 24% | 97% (active) | 86.7% (active)
7 | CC(O)(c1ccccc1)c1ccccc1S(=O)(=O)Nc1ccccc1 (configuration not stated) | -7% | 99% (active) | 99.2% (active) | 6% | 91% (active) | 98.8% (active) | -4% | 99% (active) | 98.5% (active) | 12% | 33% | 98.5% (active) | -5% | 46% | 98.9% (active) | -2% | 98% (active) | 98.4% (active)
8 | Clc1ccc2nc(Cl)c(Cl)nc2c1 | -143% | 42% | 81.3% (active) | -43% | 27% | 45.3% | -56% | 76% (active) | 88.9% (active) | -54% | 51% | 59.5% | -71% | 44% | 65.2% | -137% | 62% | 69.6%
9 | Cc1ccc(/C=C2\CCCC(CN(C)C)C2=O)cc1 (configuration not stated) | -12% | 95% (active) | 61.5% | -4% | 99% (active) | 62.5% | -16% | 96% (active) | 78.5% (active) | 6% | 97% (active) | 41.4% | -31% | 99% (active) | 49.3% | -13% | 96% (active) | 52.4%
10 | O=c1c2ccccc2c2ccccc2c(=O)n1-c1cc2c3ccccc3ccc2c2ccccc12 | 12% | 16% | -16.2% | -11% | 9% | -12.8% | -4% | 9% | -2.4% | -11% | -10% | 68.2% | -12% | -5% | -66.5% | 5% | 9% | 37.8%
11 | CC(C)CCCC(O)CNCc1ccccc1 (configuration not stated) | 9% | 27% | -1.95% | 17% | 38% | 11.4% | 13% | -11% | 28.2% | 13% | 36% | -18.9% | 5% | 44% | 82% (active) | 7% | 15% | 10.2%
12 | O=C(CC1(O)C(=O)Nc2c(Cl)cccc21)c1ccc(Cl)cc1 (configuration not stated) | 9% | 45% | 18.6% | 8% | 29% | 20.8% | -19% | 36% | 33.8% | 17% | 71% (active) | 19.4% | 10% | 72% (active) | 19.4% | -7% | 54% | 28.3%
13 | CC(CC(C#CCN(C)C)N(C)C)CC(C)(C)C (configuration not stated) | 22% | -9% | -5.3% | 1% | -10% | 15.6% | 3% | 5% | 13.3% | 1% | 24% | -7.5% | 7% | 14% | 41.1% | 6% | -5% | 38.6%
14 | S=C(N/N=C/c1ccccn1)N1CC2CCC(CC2)C1 | 99% (active) | 100% (active) | 90.2% (active) | 99% (active) | 100% (active) | 93.5% (active) | 98% (active) | 99% (active) | 92% (active) | 97% (active) | 100% (active) | 93.2% (active) | 99% (active) | 99% (active) | 92.7% (active) | 99% (active) | 99% (active) | 89.7% (active)
15 | O=C1OC(c2ccc(O)cc2)Sc2ccccc21 (configuration not stated) | 6% | 66% | 81.1% (active) | 38% | 83% (active) | 74.2% (active) | -43% | 40% | 49.8% | 3% | 24% | -22.5% | -1% | 29% | 3.9% | 8% | 56% | 40%
16 | COc1cc2c(cc1O)CCN[C@@]21CS[C@H]2c3c(OC(C)=O)c(C)c4c(c3C(COC1=O)N1C2C2c3c(cc(C)c(OC)c3O)CC([C@@H]1O)N2C)OCO4 (some centres not stated) | 98% (active) | 99% (active) | 92.7% (active) | 99% (active) | 99% (active) | 94% (active) | 99% (active) | 99% (active) | 93.4% (active) | 99% (active) | 99% (active) | 91.6% (active) | 99% (active) | 99% (active) | 93.2% (active) | 99% (active) | 99% (active) | 92% (active)
17 | Cn1c(Sc2ccc(-c3cccnc3)n2C)ccc1-c1cccnc1 | 11% | 91% (active) | 97.8% (active) | -12% | 92% (active) | 98.7% (active) | -7% | 97% (active) | 97.5% (active) | -15% | 77% (active) | 98.1% (active) | -19% | 96% (active) | 97.8% (active) | -5% | 95% (active) | 97.3% (active)
18 | CCOC(=O)C1=C(C)NC(C)=C(C(=O)OCC)C1c1ccc([N+](=O)[O-])s1 | 61% | 98% (active) | 91.3% (active) | 35% | 98% (active) | 93.2% (active) | 49% | 95% (active) | 93.2% (active) | 29% | 77% (active) | 91.7% (active) | 40% | 83% (active) | 93.2% (active) | 65% | 98% (active) | 91.6% (active)
19 | COC(=O)C1(C)CCCC2(C)C3CCC4CC3(C=C4CO)CCC12 (configuration not stated) | 32% | 96% (active) | 53% | 24% | 98% (active) | 43.1% | 35% | 99% (active) | 86.5% (active) | 36% | 91% (active) | 73.5% (active) | 24% | 98% (active) | 80.7% (active) | 41% | 98% (active) | 50.4%
